# Experimental data published in ChEMBL document CHEMBL4513216, “Probing the Open Global Health Chemical Diversity Library for Multistage-Active Starting Points for Next-Generation Antimalarials” (ACS Infect Dis, 2020).
# Hit rate of the full screen: of about 69,000 compounds, about 8,600 (12%) showed an effect of 50% or more. The full list was thinned out, with strong results kept by preference.
# System: Plasmodium berghei
# Experiment: Screen against P. berghei liver stage (PbLuc), transformed with Luciferase, at 10uM
# Assay type: functional, HepG2
# Details: tested at 10 uM
row,Structure (SMILES),INHIBITION [%]
1,CCc1cccc(N2CCC(NC(=O)c3ccoc3C)CC2)c1,70.8
2,CCN(Cc1noc(CC(C)C)n1)Cc1cccc(F)c1O,45.2
3,CC1=CC[C@@H]2CN(C(=O)c3ccc(-c4nnn(C)n4)cc3)C[C@@H]2C1,35.8
4,c1nc(N2CCCCC2Cn2cncn2)c2sccc2n1 (stereo not drawn),6.65
5,CCn1ccc(NS(=O)(=O)c2cccc(CSC)c2)n1,-3.83
6,O=C(NCc1ccccc1CN1CCC(O)CC1)Nc1ccccn1,52
7,O=C1N(CCO)CCCC12CCN(Cc1noc(C3CCCC3)n1)C2 (stereo not drawn),22.7
8,c1csc(CN2CCCN(c3ncnc4[nH]ccc34)CC2)c1,38.4
9,O=C(NCC1CCOC1)c1csc(-c2ccccc2)n1 (stereo not drawn),-10.6
10,CCNC(=O)CCN1CCCC1c1cccc2c1OCCO2 (stereo not drawn),-2.23
11,O=C(c1cc(F)ccc1O)N1CCN(C2CCOCC2)CC1,3.84
12,CC(=O)c1cc(C(=O)N2CCN(C)Cc3ccccc32)n(C)c1,-94.3
13,Clc1ccccc1C1CN(CCc2ccncc2)CCO1 (stereo not drawn),29.1
14,CC(C)n1ccnc1C1CCCN(c2cc(C(=O)NC3CC3)ccn2)C1 (stereo not drawn),31.2
15,CCOC(=O)c1cnn(-c2cc(Oc3cccc(C)c3)ncn2)c1N,51.6
16,Cn1cc(-c2nnc3sc(C4CCC4)nn23)cn1,25.2
17,CC(=O)NCC(=O)N1CCC2(CC1)NC(=O)CC2c1cccnc1 (stereo not drawn),34.6
18,CCN(C(=O)C1CCC1)C(c1cccnc1)c1ccc2c(c1)CCO2 (stereo not drawn),66.2
19,CC(CO)(CO)NC(=O)C1CCC(=O)N(Cc2ccc(Cl)cc2)C1 (stereo not drawn),35.7
20,Cn1ccnc1C(=O)NCc1cnc2n1CCN(CC1CC1)CC2,-24.1
21,C[C@H](N)C(=O)N1CCC(c2[nH]ncc2-c2ccccc2)CC1,-15.65
22,CSc1nc(N)cc(N2C[C@H]3CC[C@@H](C2)N(Cc2cscn2)C3=O)n1,9.4
23,COc1cc(N2CCC3(CC2)CC(N2CCOCC2)C3)ncn1,0.112

row,Structure (SMILES),INHIBITION [%]
1,COc1ccc(C(=O)N2CCC3(CC2)c2ccccc2[C@@H](N)[C@@H]3O)cc1,66.55
2,Cn1cc(-c2c(C#N)c(N)nc3c2CCc2[nH]ccc2-3)cn1,60.1
3,O=C(NCc1cn2cccnc2n1)C1CC(=O)N(Cc2ccccn2)C1 (stereo not drawn),37.6
4,Cc1cccc(C(=O)N2CCc3c(CN(C)C)nn(C)c3C2)n1,38.3
5,Cc1ccc(C2CCCN(S(C)(=O)=O)C2)nc1 (stereo not drawn),6.75
6,Cc1nc(-c2ccccc2)cc2nn(CC(N)=O)c(=O)n12,28.6
7,CCOc1cc(C(=O)N2CCCC2)cc2occc12,50.7
8,O=C(c1c2c(NCC3CC3)ncnc2n2ccccc12)N1CCOCC1,50.7
9,CC(C)N(C)C(=O)COc1ccc(-c2noc(C3CCCO3)n2)cc1 (stereo not drawn),-59.4
10,Cc1ccc(N2CCc3sc(C(=O)NCCN4CCCC4)cc32)nn1,-15.2
11,CCc1n[nH]c(=O)c(C(=O)N2CCSCC2)c1CC,39.3
12,CN(C)c1ncccc1CNS(=O)(=O)c1c(F)cccc1F,11.6
13,CCCn1cc(NC(=O)c2cccc(CN3CC=CC3)c2)nn1,-57.5
14,CC(C)(C)CN1CCCC2(CCN(C(=O)c3ccc(O)nc3)C2)C1 (stereo not drawn),43.1
15,Cc1cc2nc(C(C)C)cc(NCCc3cccn3C)n2n1,39.5
16,O=C(O)CCc1ccc(S(=O)(=O)Nc2cnn(CC(F)(F)F)c2)cc1,28.1
17,CC(=O)NCCNc1nc(C2CCCC2)nc2c1cnn2C,5.23
18,O=C(NCc1ccccn1)[C@H]1COC[C@H]2CN(c3ncccn3)C[C@H]21,41
19,O=C(c1ncccn1)N1C[C@H]2CCC[C@@]2(COCc2ccncc2)C1,-15.8
20,Cc1ccnc(N2CCCC(c3nccn3C(C)C)C2)n1 (stereo not drawn),15.8
21,CC(C)n1nc2c(cc1=O)CN(c1nc3ccccc3s1)CC2,35
22,CN(Cc1nc(CS(C)(=O)=O)no1)c1ccccc1,19.7
23,CC(C)NC(=O)c1ccc2c(c1)nc1n2CCN(Cc2ccccc2)C1,33.3

row,Structure (SMILES),INHIBITION [%]
1,CCn1cnnc1CNC(=O)N(C)Cc1ccc2c(c1)OCO2,59.4
2,Cc1nc(O)cc(CN2C[C@H](NC(=O)C3CCCC3)[C@@H](C3CC3)C2)n1,-69.6
3,CCn1c(C)cc(C(=O)N2CCC(NC(=O)c3cc(C)no3)CC2)c1C,-7.36
4,N#Cc1ccccc1CN(CCO)Cc1ccsc1,36.4
5,Cc1cnn(CC2CCCCN2Cc2nccn2CC(F)(F)F)c1 (stereo not drawn),-61.4
6,COCCN1CCC2(CC1)CN(C(=O)C1CC1)c1ccc(F)cc12,34.6
7,O=C(C1CC1)N1CC2(CCN(CC3CC3)CC2)c2cc(F)ccc21,-15.9
8,O=C(O)CNc1cc(-c2nccnc2N2CCCC2)c2cc[nH]c2n1,51.8
9,Cc1c(C(=O)NC(C)C(C)C)nnn1-c1cccc2c1CCN(C)C2 (stereo not drawn),11.8
10,CN1CCO[C@@H]2CN(S(=O)(=O)c3cccs3)CC[C@@H]2C1,28.5
11,CO[C@@H]1CO[C@@]2(CCN(C(=O)COc3ccccc3C)C2)C1,71
12,N#Cc1ccc(N2CCN(c3ccc4nncn4n3)CC2)nc1,-23.4
13,Cc1cc(C2CCCN2S(=O)(=O)c2cnn(C)c2)on1 (stereo not drawn),-9.8
14,Cc1occc1C(=O)N1CCCC2(CCN(c3ccccc3)C2=O)C1 (stereo not drawn),-54.5
15,CCOC(=O)N1CCN(C(=O)c2ccc3ccn(C)c3c2)CC1,38.5
16,O=C(O)[C@@H]1CN(Cc2cnc(C3CCCCC3)nc2)C[C@H]1C1CC1,29.6
17,CCN(CC(C)C#N)C(=O)CNc1ccc(F)c(C)c1 (stereo not drawn),-48.4
18,CCCSCC(=O)N1CCCC(c2nccn2Cc2ccncc2)C1 (stereo not drawn),25
19,CCOCCCNC(=O)CCCC(=O)n1nc(C)c2ccccc21,32.2
20,COCCn1c(-c2cccc(OC)c2)cnc1NC(=O)NC1CCCC1,13.5
21,CC(C)c1nc(C2CCCN(C(=O)c3ccc4nncn4c3)C2)no1 (stereo not drawn),-43.6
22,Cc1cc(NC(=O)CN2CCc3cncnc3C2)no1,16.8
23,O=C(Nc1cncc(Br)c1O)c1ccon1,83.2

row,Structure (SMILES),INHIBITION [%]
1,CCc1nc(Nc2ccc(C(=O)NC)cc2)c2c(n1)c(C)nn2CC,18.85
2,O=C(O)C1CCCN(c2nc3c(-c4ccccc4)csc3c(=O)[nH]2)C1 (stereo not drawn),36.6
3,CCOCCN1CCN(CC(=O)N2CCCC2)CC1C (stereo not drawn),66.5
4,O=C1CC(NCc2ccncc2)CN1Cc1cccc(F)c1 (stereo not drawn),63.5
5,Nc1cc(-c2cccs2)nn(CC(=O)N2CCc3ccccc32)c1=O,72.2
6,COc1cc(C)c(NC(=O)NCCn2cccc2)cc1OC,52.2
7,CCN(CC)CCn1c(=O)oc2ccccc21,-5.1
8,Cc1ccc(N(CC(=O)N2CCCCC2)C(=O)C2COCCO2)cc1 (stereo not drawn),11.6
9,Cc1nc(-c2ccccc2)nc2c1CCN(Cc1nccn1C)CC2,75.6
10,Cc1n[nH]cc1CNC(C)c1cccc(N2CCCC2=O)c1 (stereo not drawn),0.643
11,CCn1cnnc1CN(C)Cc1nc(-c2cc(OC)ccc2F)oc1C,50.4
12,Cc1ccc2cccc(S(=O)(=O)N(C)CC3CCN(C)CC3)c2n1,17.6
13,O=S1(=O)CCN2C(=N1)Oc1ccc(Cl)cc12,30.5
14,Cn1cc(C[C@H]2[C@@H](O)CCN2C(=O)c2ccc[nH]2)cn1,4.27
15,CS(=O)(=O)NCC1CCCN(C(=O)Nc2ccccc2F)C1 (stereo not drawn),4.1
16,Cc1ccc(-c2ccnc(N(C)CC3CCCO3)n2)c(C)n1 (stereo not drawn),47.4
17,Cc1cccc(OC2CCN(Cc3ncc[nH]3)CC2)c1,53.2
18,O=C(NCCOCC(F)(F)F)c1ccc(-c2ccccc2)[nH]c1=O,14.4
19,Cc1ccc(N2CCC(c3[nH]ncc3Cc3ccccc3)CC2)nn1,49.2
20,Cn1cc(CN2CCOC(c3nccnc3-c3cccc(F)c3)C2)cn1 (stereo not drawn),23
21,COC[C@@H]1CCC[C@@]12CN(C(=O)C1CCOCC1)CCO2,33.1
22,Cc1ccnc(N2CCC(OCCN3CCCCC3)C2)n1 (stereo not drawn),48.9
23,COCCN(C(=O)c1cnccn1)c1nc2c(s1)CCc1c-2cnn1C,11.1

row,Structure (SMILES),INHIBITION [%]
1,CCn1ncc2c1CN(C(=O)c1ccc3c(c1)OCO3)CC2COC (stereo not drawn),50.7
2,CCc1cnc(N2CC[C@@H]3CN(CCC(C)C)S(=O)(=O)[C@@H]3CC2)nc1,-23.7
3,CCCn1nc2c(cc1=O)CN(c1ncnc3ccsc13)CC2,91.9
4,Cc1ccoc1C(=O)NC1CCN(Cc2ccccc2C#N)CC1,-9.37
5,O=C1CN(c2ccc(CNC(=O)Nc3nccs3)cc2)CCN1,13.8
6,COc1cccc(N2CCN(Cc3ncc[nH]3)CC2=O)c1,-26.5
7,COc1ccc(C)cc1CN(C)CC(=O)NC1(C)CCS(=O)(=O)C1 (stereo not drawn),29.7
8,Cc1ccc(CN2CCCC3(CCCC(=O)N3)C2)s1 (stereo not drawn),21.1
9,CC(C)N(CCNC(=O)c1[nH]nc2ccc(I)cc12)C(C)C,58.2
10,COc1ccc(C(=O)N2CCCC2c2noc(C(C)C)n2)nn1 (stereo not drawn),12.255
11,CCC[C@H]1CN(S(C)(=O)=O)C[C@@H]1NC(=O)c1ccc(COC)cc1,23.9
12,O=C(O)[C@@H]1CN(C2CCCC2)C[C@H]1C1CC1,57.9
13,CC(C)S(=O)(=O)CC(=O)N(Cc1ccsc1)c1ccccc1,54.4
14,CN(C)S(=O)(=O)N1CCN(C(=O)c2cc(-c3ccccc3)[nH]n2)CC1,18.5
15,Cn1cc(CN2CCc3onc(COc4cccnc4)c3C2)cn1,7.11
16,CCc1noc(CN2CCCC(Cn3nc(C)nc3C)C2)n1 (stereo not drawn),18.2
17,CCc1csc(C2CCCN(C(=O)c3ccccn3)C2)n1 (stereo not drawn),14.1
18,COCCC(=O)N(C)Cc1nc(C(F)(F)F)cs1,-26.8
19,CCC(C)(C)NC(=O)Cn1nc(C)nc1-c1ccccc1,-31.5
20,Cn1ncc2c(=O)[nH]c(CN3CCCC3Cc3ccc(F)cc3)nc21 (stereo not drawn),-5.07
21,O=C1Nc2ccccc2C12CCN(c1nccs1)CC2,-15.9
